Screening results as filed in PubChem BioAssay.
An excerpt weighted towards active compounds, which were near 19% of everything screened.
DT40 TDP1 no CPT: qHTS for Inhibitors of human tyrosyl-DNA phosphodiesterase 1 (TDP1): qHTS in cells in absence of CPT. AID 686978, 2013. DT40 Tdp1-/- hTDP1 cells, no CPT, ATP luminescence, 48 h. 420,000 tested, 15% active. Potency, µM (titrated, usually from 46.2 µM), for the others: top-dose activity change, negative = growth inhibition, actives largely listed as inhibitors; also: potency is read from the fitted curve at half-maximal effect; nearly all actives have a fitted effect of over 55% in size
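Seeded 400 DT40-hTDP1 cells/well (vehicle DMSO, no 20 nM CPT); pinned compounds; ≥48 hr at 37 °C; CellTiter-Glo luminescence as viability measure.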
IL-1B inflam inh: inflammasome signaling inhibition, IL-1 beta readout; activity change, % at 57.5 µM; AID 743279; 360,000 tested, 4.7% active; THP-1 LPS/ATP IL-1B secretion, AlphaLISA, 16 h; stronger effect = lower value; in the data active = activity change below about -50%; inconclusive = mostly about -30% to -49%
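THP-1 cells pretreated 1 hr with compounds (up to 57.5 uM final), then stimulated with LPS (250 ng/mL final) plus ATP (1.25 mM final); secreted IL-1B measured by AlphaLISA after 16 hr, decreased signal indicating inhibition.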
ELG1 DNA repair: ELG1-dependent DNA repair inhibition | HEK293T ELG1-luciferase reporter, luminescence, 16 h; DNA damage induced by 5-fluorouridine | Potency, µM (top dose mostly 46.1 µM), without a hit: at the top dose activity change, negative = inhibition, most hits filed as inhibitors | 330,000 tested, 2.3% active; also: potency is read from the fitted curve at half-maximal effect; nearly all actives have a fitted effect of over 55% in size
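HEK293T cells expressing luciferase-tagged ELG1 (2,000/well) received 5-Fluorouridine plus compound or DMSO for 16 hr at 37 °C. Luciferase was read by ONE-Glo luminescence after 30 min at room temperature.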
DT40 TDP1 CPT: DT40-hTDP1 cell growth loss with CPT. chicken DT40 Tdp1-/-;hTDP1 cells + 20 nM CPT, ATP luminescence, 48 h. Potency, µM (top dose mostly 46.2 µM), inactives show top-dose activity change, negative = growth inhibition, actives largely listed as inhibitors. 420,000 tested, 12% active. AID 686979; also: potency is read from the fitted curve at half-maximal effect; nearly all actives have a fitted effect of over 55% in size
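Chicken DT40 Tdp1-/- cells stably complemented with human TDP1 were seeded at 400 cells/well in medium containing 20 nM camptothecin, exposed to pin-transferred compounds, and grown at 37 °C for at least 48 hr. Viability was read as ATP luminescence.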
TDP1 inh: TDP1 (human) enzyme inhibition; Q9NUW8; recombinant TDP1, AlphaScreen DNA substrate cleavage; Potency, µM (highest dose often 130 µM), for the others: at the top dose activity change, negative = inhibition, actives largely listed as inhibitors; 350,000 tested, 0.28% active; also: potency is read from the fitted curve at half-maximal effect; nearly all actives have a fitted effect of over 40% in size
Target sequence (Q9NUW8 whole entry, looked up): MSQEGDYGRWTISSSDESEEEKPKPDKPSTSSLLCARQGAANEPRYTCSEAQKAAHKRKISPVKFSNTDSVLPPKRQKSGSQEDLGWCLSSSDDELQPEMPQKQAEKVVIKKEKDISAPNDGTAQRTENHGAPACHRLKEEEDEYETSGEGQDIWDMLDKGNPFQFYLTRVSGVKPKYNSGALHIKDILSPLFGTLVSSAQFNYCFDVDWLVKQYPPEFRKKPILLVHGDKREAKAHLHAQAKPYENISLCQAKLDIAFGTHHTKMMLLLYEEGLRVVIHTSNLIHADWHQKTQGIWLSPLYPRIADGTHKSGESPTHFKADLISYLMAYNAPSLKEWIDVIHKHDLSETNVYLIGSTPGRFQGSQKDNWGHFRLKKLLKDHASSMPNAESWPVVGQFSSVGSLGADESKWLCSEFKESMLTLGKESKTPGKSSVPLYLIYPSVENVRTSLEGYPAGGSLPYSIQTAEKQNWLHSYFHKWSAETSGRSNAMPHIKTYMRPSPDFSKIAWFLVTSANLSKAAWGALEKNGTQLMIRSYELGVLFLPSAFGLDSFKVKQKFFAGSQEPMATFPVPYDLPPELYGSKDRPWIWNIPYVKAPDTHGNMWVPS
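Steps: enzyme plus compound, 15 min RT; add biotin/phosphotyrosine-FITC oligonucleotide (15 nM final), react 5 min; add donor/acceptor beads (10 ug/ml final), 10 min; read AlphaScreen. Tdp1 at 1 nM final.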
Giardia kill: kills Giardia lamblia; activity change, % at 7.66 µM, hits read low; Giardia lamblia trophozoite viability; 340,000 tested, 0.15% active; in the data active = activity change below about -80%; inconclusive = between about -30% and that limit;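 also: parasites exposed to compound for two days anaerobically before the ATP read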
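Media and compound were dispensed first, then trophozoites at 100 cells/well; plates sat 48 hrs at 37 deg C without oxygen before ATP luminescence reagent was added and read after 15-30 min at room temperature.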
Starred values were filed as active, the others as inactive; ? = inconclusive; . = no result shown; [ ] = another dose, or the depositor's remark. Unless noted, calls follow the shape of the dose curve; as a rule, active = well fitted curve in the direction sought with a large enough effect; inconclusive = small, poorly fitted or top-dose-only effect, or another doubt; inactive = no such curve, though single readings can be large; an effect the other way counts as inactive or inconclusive. % is scaled to controls: 0 for no effect and ±100 for the full control effect.

SMILES	DT40 TDP1 no CPT	IL-1B inflam inh	ELG1 DNA repair	DT40 TDP1 CPT	TDP1 inh	Giardia kill
COc1ccc(CNC(=O)c2cc3cccc4c3n2CC(C)S4)c(OC)c1 (centres undefined)	5.2µM*	.	.	9.2µM*	0%	.
O=C(/C=C/c1cccnc1)/C=C/c1cccnc1	0.58µM*	-93*	?	1µM*	4%	?
CCCCNC(=O)C(NC(=O)c1cccc(C(F)(F)F)c1)C(=O)c1ccccc1 (centres undefined)	-2%	21	.	-4%	.	.
O=C(Oc1ccc2ccc(=O)oc2c1)c1ccco1	18%	10	25%	-11%	-2%	-9
O=C(Nc1ccc(Cl)c(S(=O)(=O)N2CCOCC2)c1)c1ccccc1-c1ccc(C(F)(F)F)cc1	16µM*	-14	23µM*	?	5%	17
CC(C)c1nc(SCC(=O)Nc2ccc3c(c2)OCCO3)c2c(=O)n(C)c(=O)n(C)c2n1	?	10	-5%	?	0%	14
Cc1cc(C)c(NC(=O)C2CCN(c3nn4c(=O)cc(C)nc4s3)CC2)c(C)c1	-24%	.	.	?	-5%	.
COc1ccccc1NCC(O)COc1ccc(C(C)(C)C)cc1 (centres undefined)	16µM*	-106*	11%	15µM*	4%	17
COc1cccc(-c2c(-c3cc(OC)cc(OC)c3)n(C)c3ccc(-c4cnc(N5CCOCC5)nc4)cc23)c1	23µM*	18	6%	13µM*	4%	-26
Cn1cc(CNCc2cn(C)nc2-c2ccc(C3CCCCC3)cc2)cn1	18µM*	-71*	-1%	?	8%	-1
Cc1ccccc1OCC(=O)Nc1nnc(-c2ccncc2)s1	-6%	-10	?	-11%	-13%	22
O=C(CSc1nnnn1C1CCCC1)c1ccc2c(c1)OCCO2	?	?	?	21µM*	-1%	10
COc1cc(C)c(Cl)cc1S(=O)(=O)NCCc1c(C)[nH]c2ccccc12	?	.	.	?	14%	.
CSc1ccc(CCNC(=O)c2csc3c2CCCCC3)cc1	?	.	.	?	-2%	.
CCOC(=O)c1[nH]c2ccc(OC)cc2c1NC(C)=O	-12%	-5	-4%	3%	5%	10
CSC(=S)N/N=C/c1ccc(N(C)C)cc1	5.2µM*	6	?	4.6µM*	6%	19
CCOc1ccccc1N1CC(O)=C(c2nc3ccccc3s2)C1=N	4.1µM*	13	16µM*	3.3µM*	10%	-14
Fc1ccc(C(NCCc2ccc(Cl)cc2)c2nnc(-c3ccccc3)o2)c(Cl)c1 (centres undefined)	?	.	.	?	2%	.
Cc1cccc(N(CC(=O)Nc2ccccc2C(F)(F)F)S(=O)(=O)c2ccccc2)c1C	15µM*	.	.	16µM*	.	.
CC(=O)Nc1ccc2oc(-c3cc(F)c(F)cc3Cl)nc2c1	-11%	0	?	5%	2%	-18
O=C(N/N=C\c1ccc(-c2ccc([N+](=O)[O-])cc2)o1)C1COc2ccccc2O1 (centres undefined)	23µM*	-22	?	?	0%	-10
CCc1ccccc1S(=O)(=O)Cc1ccc(C(=O)NCc2ccc(Cl)cc2)o1	?	.	.	?	0%	.
CCc1cccc(C)c1NC(=O)CSc1nnc(N)s1	-6%	.	.	-3%	-8%[12.3 µM]	.
Nc1c(Cl)ncnc1N/N=C/c1ccccn1	0.021µM*	-83*	?	0.018µM*	9%	-16
CN(C)S(=O)(=O)c1ccc(C(=O)N2CCN(S(=O)(=O)c3ccc4c(c3)OCCO4)CC2)cc1	-16%	-9	.	?	.	-12
SMILES	DT40 TDP1 no CPT	IL-1B inflam inh	ELG1 DNA repair	DT40 TDP1 CPT	TDP1 inh	Giardia kill
COc1ccccc1CNC(=S)Nc1ccc(F)cc1	5.2µM*	10	-22%	3%	.	28
CCOC(=O)[C@H]1[C@H]2COc3ccc(OC)cc3[C@@H]2N2C(=O)CN(Cc3ccc(OC)cc3)C(=O)[C@@]12C	?	9	0%	?	0%	-16
CCN(CC)c1cc2c(c3c1ccn3C)C1CCC2C1 (centres undefined)	?	21	.	26µM*	.	.
Cc1cccc(-c2cc3c(nn2)-c2ccccc2C3=O)c1	?	-20	?	?	7%	?
O=C(Cn1c(=O)n(CCCS(=O)(=O)C2CCCCC2)c(=O)c2ccccc21)Nc1ccc(F)c(Cl)c1	1%	.	.	7%	2%	.
COC(=O)C1CCN(C(=O)COC(=O)CNS(=O)(=O)c2ccc(SC)c([N+](=O)[O-])c2)CC1	-1%	1	16%	-20%	35µM*	?
CCC(=O)Nc1nc(-c2ccc3c(c2)CC(C)N3S(C)(=O)=O)cs1 (centres undefined)	16µM*	-16	?	?	-1%	4
Cc1nc([N+](=O)[O-])c(Br)n1CC(=O)c1ccc(F)cc1	16µM*	-97*	2%	?	0%	4
CCOc1ccc(NC(=O)CN(C)C(=O)c2ccccc2OCc2c(C)noc2C)cc1OCC	0.65µM*	7	0%	?	-1%	8
CCc1ccc(NC(=O)CSC2=Nc3ccccc3C3=NC(CC(=O)NCc4cccs4)C(=O)N23)cc1 (centres undefined)	4.6µM*	.	.	7.3µM*	3%	.
CN(CC(=O)Nc1ccccc1Br)C(=O)c1ccccc1OCc1ccc(Cl)cc1	18µM*	-59*	.	?	.	3
Cc1cccc(NC(=O)c2ccc(COc3cccc4ccccc34)o2)n1	?	9	-16%	-9%	-5%	1
Cc1ccc(CSc2c(C)cnc3c2c(=O)n(C)c(=O)n3C)cc1	?	.	.	23µM*	-5%	.
NC(=O)N/N=C\c1ccc([N+](=O)[O-])o1	.	.	.	.	-10%[56.1 µM]	.
CCCOCC(C)OCC(C)O (centres undefined)	.	.	.	.	17%	.
